About 2,000 (36%) of roughly 5,500 compounds were called active. Another 18% or so got no clear call; they are omitted. Rule as the data show it: active = normalized growth mostly below about 0.91 (no sharp cut-off); inconclusive = no clear call, values can overlap the other calls; inactive = mostly above about 0.92. The list shows a part of the results.
Experiment: chemical genetic growth profiling, strain panel (AID 1159580);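 also: tested at 20 µM; growth read once vehicle control cultures reached saturation at 30 °C; 1 = growth at the plate median or of vehicle wells; lower values mean less growth of the strain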
Settings: growth OD
[1] = S. cerevisiae deletion strains, locus YGR078C, strain PAC10, hits give low values
[2] = S. cerevisiae deletion strains, locus YMR263W, strain SAP30, hits give low values
[3] = S. cerevisiae deletion strains, locus YNL153C, strain GIM3, hits give low values
[4] = S. cerevisiae deletion strains, locus YNL322C, strain KRE1, hits give low values
[5] = S. cerevisiae deletion strains, locus YPL055C, strain LGE1, hits give low values
[6] = S. cerevisiae deletion strains, locus YPL241C, strain CIN2, hits give low values

Measured: normalized growth

CC1=C(C(=O)O)N2C(=O)[C@@H](NC(=O)C(N)C3=CCC=CC3)[C@H]2SC1 (stereo partly drawn)
inactive: S. cerevisiae deletion strains, locus YAL040C, strain CLN3, hits give low values 1.02 | S. cerevisiae deletion strains, locus YDR363W, strain ESC2, hits give low values 1.03 | S. cerevisiae deletion strains, locus YER002W, strain NOP16, hits give low values 1.02 | [1] 1.01 | [2] 1.03 | [3] 1.01 | S. cerevisiae deletion strains, locus YNL175C, strain NOP13, hits give low values 1.02 | S. cerevisiae deletion strains, locus YNL197C, strain WHI3, hits give low values 1.03 | S. cerevisiae deletion strains, locus YNL224C, strain SQS1, hits give low values 1.01 | [4] 1.03 | S. cerevisiae deletion strains, locus YOR083W, strain WHI5 (second series), hits give low values 1.04 | [5] 1.02 | [6] 1.01

CN=C1CN(O)C(c2ccccc2)=c2cc(Cl)ccc2=N1
inactive: S. cerevisiae deletion strains, locus YAL013W, strain DEP1, hits give low values 0.989 | S. cerevisiae deletion strains, locus YBR021W, strain FUR4, hits give low values 1.06 | S. cerevisiae deletion strains, locus YBR229C, strain ROT2, hits give low values 0.969 | S. cerevisiae deletion strains, locus YCL029C, strain bik1, hits give low values 0.981 | S. cerevisiae deletion strains, locus YDL035C, strain GPR1, hits give low values 1.01 | S. cerevisiae deletion strains, locus YDL074C, strain BRE1, hits give low values 0.965 | S. cerevisiae deletion strains, locus YDL101C, strain DUN1, hits give low values 0.974 | S. cerevisiae deletion strains, locus YDL134C, strain PPH21, hits give low values 0.983 | S. cerevisiae deletion strains, locus YDL185W, strain tfp1, hits give low values 0.946 | S. cerevisiae deletion strains, locus YDL192W, strain arf1, hits give low values 0.983 | S. cerevisiae deletion strains, locus YDR101C, strain arx1, hits give low values 1.01 | S. cerevisiae deletion strains, locus YDR150W, strain NUM1, hits give low values 0.971 | S. cerevisiae deletion strains, locus YDR162C, strain NBP2, hits give low values 0.94 | S. cerevisiae deletion strains, locus YDR318W, strain mcm21, hits give low values 1.01 | S. cerevisiae deletion strains, locus YDR388W, hits give low values 0.983 | S. cerevisiae deletion strains, locus YDR502C, strain sam2, hits give low values 0.971 | S. cerevisiae deletion strains, locus YEL061C, strain CIN8, hits give low values 0.985 | S. cerevisiae deletion strains, locus YER110C, hits give low values 0.985 | S. cerevisiae deletion strains, locus YER155C, strain BEM2, hits give low values 0.997 | S. cerevisiae deletion strains, locus YER167W, strain BCK2, hits give low values 1 | S. cerevisiae deletion strains, locus YGL078C, strain dbp3, hits give low values 0.975 | S. cerevisiae deletion strains, locus YGL086W, strain mad1, hits give low values 1 | S. cerevisiae deletion strains, locus YGL248W, strain PDE1, hits give low values 0.978 | [1] 0.978 | S. cerevisiae deletion strains, locus YGR135W, strain pre9, hits give low values 0.955 | S. cerevisiae deletion strains, locus YGR229C, strain SMI1, hits give low values 0.993 | S. cerevisiae deletion strains, locus YGR252W, strain gcn5, hits give low values 1.06 | S. cerevisiae deletion strains, locus YHR030C, strain SLT2, hits give low values 1 | S. cerevisiae deletion strains, locus YHR079C, strain IRE1 (second series), hits give low values 0.991 | S. cerevisiae deletion strains, locus YHR094C, strain hxt1, hits give low values 0.987 | S. cerevisiae deletion strains, locus YHR129C, strain ARP1, hits give low values 0.992 | S. cerevisiae deletion strains, locus YHR200W, strain rpn10, hits give low values 0.983 | S. cerevisiae deletion strains, locus YIL066C, strain RNR3, hits give low values 0.97 | S. cerevisiae deletion strains, locus YIL073C, strain SPO22, hits give low values 1.02 | S. cerevisiae deletion strains, locus YIL125W, strain kgd1, hits give low values 0.978 | S. cerevisiae deletion strains, locus YIR030C, strain dcg1, hits give low values 0.985 | S. cerevisiae deletion strains, locus YJL095W, strain BCK1, hits give low values 0.981 | S. cerevisiae deletion strains, locus YJL134W, strain LCB3, hits give low values 0.997 | S. cerevisiae deletion strains, locus YJL168C, strain set2, hits give low values 0.984 | S. cerevisiae deletion strains, locus YJL187C, strain SWE1 (second series), hits give low values 0.959 | S. cerevisiae deletion strains, locus YJR043C, strain POL32, hits give low values 1.03 | S. cerevisiae deletion strains, locus YJR075W, strain HOC1, hits give low values 0.988 | S. cerevisiae deletion strains, locus YKL009W, strain mrt4, hits give low values 0.982 | S. cerevisiae deletion strains, locus YKL068W, hits give low values 0.988 | S. cerevisiae deletion strains, locus YKL085W, strain MDH1 (second series), hits give low values 0.978 | S. cerevisiae deletion strains, locus YKL085W, strain MDH1, hits give low values 0.978 | S. cerevisiae deletion strains, locus YKL190W, strain CNB1, hits give low values 0.979 | S. cerevisiae deletion strains, locus YKR001C, strain vps1, hits give low values 0.998 | S. cerevisiae deletion strains, locus YLR039C, strain RIC1, hits give low values 0.973 | S. cerevisiae deletion strains, locus YLR058C, strain SHM2, hits give low values 0.983 | S. cerevisiae deletion strains, locus YLR102C, strain apc9, hits give low values 0.976 | S. cerevisiae deletion strains, locus YLR262C, strain YPT6, hits give low values 0.969 | S. cerevisiae deletion strains, locus YLR268W, strain sec22, hits give low values 0.991 | S. cerevisiae deletion strains, locus YLR330W, strain CHS5, hits give low values 0.998 | S. cerevisiae deletion strains, locus YLR342W, strain FKS1 (second series), hits give low values 1.06 | S. cerevisiae deletion strains, locus YLR371W, strain rom2, hits give low values 0.969 | S. cerevisiae deletion strains, locus YLR418C, strain cdc73, hits give low values 0.951 | S. cerevisiae deletion strains, locus YML016C, strain PPZ1, hits give low values 0.988 | S. cerevisiae deletion strains, locus YML032C, strain rad52, hits give low values 0.989 | S. cerevisiae deletion strains, locus YML124C, strain tub3, hits give low values 0.984 | S. cerevisiae deletion strains, locus YMR078C, strain ctf18, hits give low values 0.98 | [2] 0.957 | S. cerevisiae deletion strains, locus YMR307W, strain GAS1, hits give low values 1.06 | S. cerevisiae deletion strains, locus YNL067W, strain RPL9B, hits give low values 0.974 | S. cerevisiae deletion strains, locus YNL128W, strain TEP1, hits give low values 0.966 | [3] 0.962 | S. cerevisiae deletion strains, locus YNL233W, strain BNI4, hits give low values 0.98 | S. cerevisiae deletion strains, locus YNL250W, strain rad50, hits give low values 0.981 | S. cerevisiae deletion strains, locus YNL271C, strain bni1, hits give low values 0.985 | S. cerevisiae deletion strains, locus YNL298W, strain CLA4, hits give low values 0.977 | S. cerevisiae deletion strains, locus YNL307C, strain MCK1, hits give low values 0.999 | [4] 0.987 | S. cerevisiae deletion strains, locus YNR052C, strain pop2, hits give low values 0.985 | S. cerevisiae deletion strains, locus YOL006C, strain TOP1, hits give low values 0.949 | S. cerevisiae deletion strains, locus YOL012C, strain htz1 0.854 | S. cerevisiae deletion strains, locus YOL147C, strain pex11, hits give low values 0.995 | S. cerevisiae deletion strains, locus YOR061W, strain CKA2, hits give low values 0.969 | S. cerevisiae deletion strains, locus YOR069W, strain VPS5, hits give low values 1 | S. cerevisiae deletion strains, locus YOR136W, strain idh2, hits give low values 0.988 | S. cerevisiae deletion strains, locus YOR144C, strain elg1, hits give low values 0.984 | S. cerevisiae deletion strains, locus YOR184W, strain ser1, hits give low values 1.01 | S. cerevisiae deletion strains, locus YOR316C, strain cot1, hits give low values 0.975 | [5] 0.934 | [6] 0.99 | S. cerevisiae deletion strains, locus YPR119W, strain clb2, hits give low values 0.989 | S. cerevisiae deletion strains, locus YPR141C, strain kar3, hits give low values 0.962 | S. cerevisiae deletion strains, locus YPR163C, strain tif3, hits give low values 0.988 | S. cerevisiae deletion strains, locus YPR167C, strain met16, hits give low values 0.983 | S. cerevisiae deletion strains, strain wtn01, hits give low values 0.984 | S. cerevisiae strains, strain wild type, hits give low values 0.994

Reference: PubChem BioAssay AID1159580 (chemical genetic matrix, 2015)
